# According to the supplement of paper PMC3334620:
# Whole data set: some 33,000 sequences, median “E-score (-0.5 to 0.5)” near -0.013, cut for the highest 2% near 0.3. The entries come from a sample that favours the highest values as a whole.
# Target: T1, Msn1 (UniProt P22148)
# T1 sequence: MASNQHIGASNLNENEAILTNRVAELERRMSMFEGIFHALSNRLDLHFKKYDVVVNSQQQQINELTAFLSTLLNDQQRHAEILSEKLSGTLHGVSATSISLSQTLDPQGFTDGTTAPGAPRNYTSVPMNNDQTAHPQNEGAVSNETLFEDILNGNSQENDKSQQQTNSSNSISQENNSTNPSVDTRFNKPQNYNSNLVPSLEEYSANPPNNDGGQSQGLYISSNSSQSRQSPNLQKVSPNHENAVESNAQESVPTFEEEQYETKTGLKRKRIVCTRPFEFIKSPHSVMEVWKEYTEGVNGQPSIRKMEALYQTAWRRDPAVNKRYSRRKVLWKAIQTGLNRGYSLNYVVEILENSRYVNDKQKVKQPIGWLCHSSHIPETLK
# Assay: PBM E-score (8-mer binding enrichment) (E-score (-0.5 to 0.5)); higher = stronger / more preferred TF binding
# Settings: protein concentration: 200 nM; construct: GST-full length
# Procedure: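 Universal 'all 10-mer' protein binding microarrays (Agilent AMADID 015681) probed with GST-tagged S. cerevisiae TFs (full-length or DBD) made by in vitro transcription/translation (PURExpress), about 100-200 nM. Bound TF was detected with fluorescent anti-GST. Each ungapped 8-mer (which stands for itself and its reverse complement) is scored by the PBM enrichment score (E-score), a modified Wilcoxon-Mann-Whitney statistic from -0.5 to +0.5, computed with the Universal PBM Analysis Suite. Scale: above 0.35 generally sequence-specific binding.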
row,Sequence,PBM E-score
1,CTAGGACA,0.489
2,ATCCTAAA,-0.0285
3,ACCAACAG,-0.127
4,AAACAAAA,0.127
5,CCGACAAC,0.167
6,AGAGAGAC,-0.0618
7,ACAAAAAG,0.216
8,CCGAGATC,0.0634
9,ATCAGGAC,0.307
10,CCCTAGCA,-0.119
11,TAACATAA,0.214
12,GTATGTAA,0.0384
13,AAGTATGC,-0.0157
14,ATGCAGTC,-0.186
15,TTGCCAAA,-0.0227
16,ATCCTATG,-0.0491
17,ACACAATA,0.15
18,AAATGAAA,0.305
19,CGTCTTAA,0.0585
20,AACTAATA,0.326
21,ACCTGTCT,0.0544
22,AAACAAAC,0.192
23,AGTGTCAT,0.112
24,ATTGTCCA,0.466
25,GAGTTCCC,0.0462

row,Sequence,PBM E-score
1,GAGGATCC,-0.0362
2,ATATTAAT,0.243
3,AGGATGTC,0.398
4,GGGACCCA,-0.139
5,AGCCACTA,-0.0424
6,TAGCGTCA,-0.0365
7,AATAGACA,0.259
8,ATTGCGGA,0.145
9,ACAAATGC,0.304
10,ACAAATTA,0.357
11,GAAATGAC,0.216
12,TCAGGACA,0.461
13,GAACGTCC,0.206
14,ATGCCTGC,-0.145
15,TCATGACA,0.388
16,ACAAAAGG,0.229
17,GGGACACC,0.185
18,AATTGTAG,0.167
19,CCTGATAC,0.12
20,AAATATAT,0.306
21,GCGAGATA,0.09
22,GCATAAAA,0.128
23,GTCCGGAC,0.406
24,AGCTGGAG,-0.251
25,ACATATTG,0.321

row,Sequence,PBM E-score
1,CATAGACC,-0.0541
2,ACCGGTAA,-0.0138
3,TAACAACA,0.0839
4,GACATGGA,0.342
5,AGAAATAT,0.181
6,TATATAAA,0.253
7,CTGAGCGA,0.0585
8,GCTAGTGA,-0.00743
9,GCCCGCAA,-0.0655
10,GATAGGCA,-0.0844
11,GCGCTAGC,-0.0831
12,GGACACCC,-0.0113
13,TGAAGACA,0.328
14,CAATGTCC,0.47
15,CATGTCGC,0.237
16,AATTGTAT,0.155
17,ATGTCCCC,0.479
18,AGTTGTCA,0.295
19,AAATTTGG,0.104
20,CCTGTCTA,0.143
21,CCCGACAC,-0.0956
22,ACTGAAGA,0.147
23,CGGACGAC,-0.0607
24,GCCCGCTA,-0.211
25,GTACTAGA,0.308

row,Sequence,PBM E-score
1,GATGGGGA,-0.143
2,AGTACAAA,0.44
3,AATGTCCG,0.481
4,AAAGCGAT,0.00359
5,CAGACAAG,0.28
6,AAAAATGG,0.311
7,ACCGTCTA,-0.11
8,CACAAATC,0.0687
9,ATTGTCTA,0.391
10,AAAAGTCT,0.269
11,CGAGGGCG,-0.271
12,ACTGTACT,-0.00421
13,AGTTAAAT,0.0476
14,AGTCCTAA,0.297
15,ACTTGGCT,-0.176
16,AATCCAAG,0.0229
17,TATACAAA,0.183
18,TACAAACA,0.301
19,CCGTGACA,0.164
20,ACACGGAA,0.166
21,ATGGACCA,0.114
22,AGGACTTA,0.36
23,TGGGACAA,0.471
24,TACACGGA,0.303
25,ACATTCAA,0.134

row,Sequence,PBM E-score
1,CAATGAAA,0.0415
2,AGTTTGTC,0.446
3,GGACTCAC,-0.116
4,CGTCCGGA,0.331
5,AATGTCTA,0.454
6,GGACTTTA,0.328
7,AGCAGTTA,-0.0695
8,CAAGAAAG,0.0067
9,CGACATAC,0.281
10,AAAATTGG,0.00283
11,AAGTACAC,0.192
12,CCCTTCGG,-0.0863
13,AAACATAT,0.258
14,TCCGGACA,0.453
15,GATTGTGC,-0.0365
16,AGGTCGCC,-0.164
17,TAGACGAA,0.0138
18,CGGGGTAC,-0.216
19,ACCCGTCC,-0.0862
20,CGGTACAC,0.123
21,GGTGCTAC,-0.204
22,AGGTGTCC,0.263
23,AGTGTCGG,0.202
24,ACGGACTC,0.00234
25,CATGGACC,-0.0789

row,Sequence,PBM E-score
1,ATGTCGTA,0.395
2,TCGGCCGA,0.31
3,GCAGACCA,-0.0683
4,GACACGCA,0.198
5,GAAGGATA,-0.142
6,ACAGACCG,-0.128
7,GTCGACAC,0.141
8,AATTTTGC,0.0375
9,ACTTAGCG,0.074
10,GCGATCAA,-0.0507
11,GACATCAC,0.118
12,CCAGGTGC,-0.205
13,GCAATGAA,0.0712
14,ACGTACAT,0.307
15,GTAAAGTA,0.0255
16,CTGTACAG,0.0843
17,AGTGTCTA,0.188
18,ATGTCTAG,0.373
19,AACGGGTC,-0.155
20,ACGGACAC,0.344
21,GAAGTAGC,-0.206
22,CATGGTCA,0.117
23,ATACACTG,0.0602
24,CTTAGACA,0.232
25,CGTACAAA,0.356

row,Sequence,PBM E-score
1,ATTTGTTG,0.177
2,AGGGACGA,0.261
3,CTTTGTAA,0.168
4,AATAATAA,0.132
5,ATAAGGAC,0.369
6,CGTACGGC,-0.134
7,ACGTTAGT,0.0228
8,GAAATCTA,-0.139
9,ATCTATCC,-0.0249
10,AAATGTTA,0.165
11,AGAGACCT,-0.012
12,CAATGTGG,0.111
13,ATTGTCAG,0.218
14,GAAGTCCC,-0.0665
15,ATGTCCGG,0.457
16,TAAGTACA,0.287
17,AACAAAAG,0.101
18,ACTGTCAC,0.00673
19,CGGCCGAC,0.194
20,ACTAGGAG,-0.201
21,TATTAATA,-0.134
22,GCACAGGA,0.0138
23,AAAATTGC,0.054
24,GTGCCTGA,-0.25
25,CGAGGACG,0.0859

row,Sequence,PBM E-score
1,ATGTACCA,0.316
2,CCCTGCTC,-0.172
3,TCATTTAA,0.132
4,ACGGACCC,-0.221
5,CATTATGC,-0.00798
6,ACGAGCTC,-0.0205
7,CAGGTGGA,-0.193
8,GCTAGACA,0.212
9,CGATAAAG,0.119
10,CATGTCTC,0.343
11,AAAACACC,0.0787
12,TAACAAAA,0.228
13,CGCAGACG,0.0312
14,AATGTACC,0.311
15,GGTGTCTA,0.0447
16,AAACTCTC,-0.0224
17,CACATGTA,0.121
18,GATGACAA,0.336
19,CGCCAGCG,-0.278
20,CTGACATA,0.269
21,AATGTCAA,0.3
22,CAGAATGA,0.0577
23,AGACAAGC,0.307
24,AGCGGCAG,-0.149
25,CCGCCAGG,-0.117

row,Sequence,PBM E-score
1,AAGTCTAG,-0.107
2,CGCTACCG,0.00385
3,AAAATTTG,0.16
4,CCAAAGAG,-0.0341
5,AGCGCATA,0.034
6,ATCAGGAG,-0.0236
7,ATGCGTGC,-0.0193
8,AATGCCCC,-0.197
9,GATGTCGC,0.0908
10,TCTAAAGA,0.205
11,CTAGCGCA,-0.153
12,CTGTACAA,0.161
13,GCCGCCTA,-0.173
14,CAAAGACA,0.361
15,CACGGACC,0.0127
16,ACGGCCGT,-0.204
17,ATCTGTCC,0.387
18,CACAAAAC,0.0522
19,GCGTCCCA,0.0223
20,CGAGTTGA,0.0114
21,TGACACAA,0.183
22,GACTGCAA,-0.16
23,CTTCCGGA,0.132
24,TCCGGAAA,0.248
25,ATTGCCGG,-0.0182
